The source of these data is PubChem BioAssay (NCI).

Compounds without any hit were thinned out: in the full panel of roughly 79,000, 15% have a hit. Activity calls are given as the source filed them. Rule as the data show it: active = growth inhibition above about 70%; inactive = the rest.

The assay is described as follows: NCI Yeast Anticancer Drug Screen. Data for the mec2-1 strain (AID 157). The note with it: S. cerevisiae mec2-1 strain, at 50.0 µM, hits give high values. The procedure:
Growth inhibition of yeast strains with defined genetic alterations is measured as a screen for potential anti-cancer activity. Selected strains with alterations in DNA damage repair or cell cycle control were exposed to compounds and growth inhibition was measured relative to vehicle treated controls. The strain used in this assay is mec2-1
For the molecule `O=C(O)c1ccc(C(=O)c2ccc(Cl)cc2)cc1`, the growth inhibition was 44.5% (inactive).

With `CC(=O)N1CN2C(=O)CCC2c2ccccc21` (stereo not given), the growth inhibition was 1.4% (inactive).

For the molecule `CCOc1ccc(C(C)c2cc3c(cc2OC)OCO3)cc1` (stereo not given), the growth inhibition was 2.3% (inactive).

As for `O=C1OC(c2ccc([N+](=O)[O-])cc2)=N/C1=C\c1cccc([N+](=O)[O-])c1`, the growth inhibition was 20.9% (inactive).

Consider `O=C1/C(=C\c2ccccn2)c2ccccc2N1Cc1ccccc1`, for which the growth inhibition is 1.25% (inactive).

For `CC(=Nc1cccc2ccccc12)c1c(O)cc(C)oc1=O`, the growth inhibition is 12.2% (inactive).

As for `O=C(O)c1cccc2c1C(=O)c1c(O)cccc1C2=O`, the growth inhibition was 19.9% (inactive).

Turning to `CCCOc1ccc(C(N)=S)c2ccccc12`, the growth inhibition is 1.1% (inactive).

For the molecule `O=C1C(O)=C(Br)C(=O)C(O)=C1Br`, the growth inhibition was -12.2% (inactive).

Regarding `N/C=N/O`, the growth inhibition was 4.35% (inactive).

As to `CC1CNC(=S)SSC(=S)N1` (stereo not given), the growth inhibition is 26.5% (inactive).

`Oc1ccccc1/C=N\c1nccs1`: the growth inhibition was 19.2% (inactive).

With `Cc1ccc(NC(=S)Nc2cccc(C(F)(F)F)c2)cc1C`, the growth inhibition was -4.45% (inactive).

For the molecule `CC(=O)c1cc2c(cc1C(C)C)C(C)(C)C(C)CC2(C)C` (stereo not given), the growth inhibition was -19.2% (inactive).

As to `C=CCNC(=S)N1c2ccccc2NC(=O)CC1C` (stereo not given), the growth inhibition is -9.2% (inactive).

As for `O=C1CN(CN2CCOCC2)C(=O)CN1CN1CCOCC1`, the growth inhibition is 19.1% (inactive).

Regarding `O=C(O)C1COCOC1c1ccccc1` (stereo not given), the growth inhibition was -10.3% (inactive).

On to `CC1CCC2C(C)C3C(CC4C5CC=C6CC(O)CCC6(C)C5CCC43C=O)N2C1` (stereo not given), for which the growth inhibition is 19.9% (inactive).

For the molecule `Cc1cccc2c1CCC21OC(=O)c2c1ccc1ccccc21` (stereo not given), the growth inhibition was 2.7% (inactive).

With `S=C(Sc1nc2ccccc2s1)Sc1nc2ccccc2s1`, the growth inhibition is 91.1% (active).

Consider `C/C=C1/CN2CCc3c([nH]c4ccccc34)C2CC1C(Cc1c[n+]2c(c3[nH]c4ccccc4c13)CC1C(C(=O)OC)=COC(C)C1C2)C(=O)OC` (stereo not given), for which the growth inhibition was -25.6% (inactive).

Regarding `O=C(O)/C=C\c1cc2c(cc1[N+](=O)[O-])OCO2`, the growth inhibition was -5.3% (inactive).

`CCCCCCCCCCCCCC(=O)OCCN(C)C`: the growth inhibition is -2.6% (inactive).

Consider `CCC1CNCCC1CC(=O)O` (stereo not given), for which the growth inhibition is -12.8% (inactive).

In the case of `COc1cc(-c2[nH]ncc2CCCC(=O)Nc2ccccc2[N+](=O)[O-])ccc1O`, the growth inhibition was -2.75% (inactive).

`C[N+]1(C)CCC(c2ccccc2)(c2ccccc2)C(O)C1` (stereo not given): the growth inhibition is 40.7% (inactive).

Turning to `Nc1nc(N)c(N=Nc2ccc(Cl)cc2)c(=O)[nH]1`, the growth inhibition was -20.6% (inactive).

As for `CN(C)c1ccccc1C(=O)NNC(=S)Nc1ccccc1`, the growth inhibition is -1.75% (inactive).

Regarding `NC(=O)c1cn(C2OC(CO)C(O)C2O)c2nc(N)nc(N)c2c1=O` (stereo not given), the growth inhibition is 19.4% (inactive).

For the molecule `CN(C)C(=O)Nc1ccc2c(c1)OCO2`, the growth inhibition was 8.6% (inactive).

For `CCOc1ccc(C2=C/C(=C/c3cccs3)C(=O)O2)cc1`, the growth inhibition was -7.2% (inactive).

As for `CO[C@H]1CC2CC1C1C3=C(NC21)C1(O)C[C@H]2CN(CC3)C1C[C@@H]2C(C)CO` (stereo not given in full), the growth inhibition is 9.9% (inactive).

On to `CC(C)(c1ccc([N+](=O)[O-])cc1)c1ccc(N)c([N+](=O)[O-])c1`, for which the growth inhibition is -9.65% (inactive).

On to `COc1ccc(-n2cnc3[nH]ncc3c2=O)cc1`, for which the growth inhibition was 0.75% (inactive).

In the case of `CC(=O)Oc1ccc2c(=O)c(C(C)=O)coc2c1`, the growth inhibition was -11.3% (inactive).

As for `CCN(CC)CCNC(=O)c1ccccc1NC(=O)C(=O)Nc1ccccc1C(=O)NCCN(CC)CC`, the growth inhibition is -13.2% (inactive).

For `CNS(=O)(=O)c1c(C)cccc1CC(=O)c1ccccc1`, the growth inhibition is 0.65% (inactive).

As to `COc1ccccc1C=Nc1ccc(O)cc1`, the growth inhibition was 12.3% (inactive).

Consider `Cn1c(SCc2ccc(F)cc2)nnc1C12CC3CC(CC(C3)C1)C2`, for which the growth inhibition is -12.2% (inactive).

With `C1=CC(c2ccccc2)C(c2ccccc2)C(c2ccccc2)=C1` (stereo not given), the growth inhibition is 2.05% (inactive).
